A short description of assay [1]: NCI Yeast Anticancer Drug Screen. Data for the rad50 strain (AID 155).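 Also: 0% = growth of vehicle-only cultures of the same strain.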 As to conditions: S. cerevisiae rad50 strain growth inhibition, stronger effect = higher value. Summed up: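 Compounds were tested on a yeast strain with an engineered DNA damage repair alteration; the reported value is growth inhibition normalised to vehicle treatment.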
Assay [2] in a line: NCI Yeast Anticancer Drug Screen. Data for the mec2-1 strain (AID 157). The conditions noted are these: S. cerevisiae mec2-1 strain, stronger effect = higher value. The method, boiled down:
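Compounds were applied to mec2-1 yeast cells. Their growth was then compared with that of vehicle-treated cultures to give growth inhibition.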

The nature of assay [3]: NCI Yeast Anticancer Drug Screen. Data for the sgs1 mgt1 strain (AID 161).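 Also: 0% = growth of cultures given vehicle only.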 As to conditions: S. cerevisiae sgs1 mgt1 strain, stronger effect = higher value. Summed up: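 This yeast growth screen uses a strain with defined DNA-repair lesions; compound-treated growth is compared with vehicle-treated growth.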
A short description of assay [4]: NCI Yeast Anticancer Drug Screen. Data for the cln2 rad14 strain (AID 165).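 Also: 0% = growth equal to vehicle treated cultures.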 The conditions noted are these: S. cerevisiae cln2 rad14 strain, stronger effect = higher value. The method, boiled down:
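Strain: cln2 rad14 yeast, altered in cell cycle control and DNA damage repair. Read-out: growth inhibition vs vehicle.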

The nature of assay [5]: NCI Yeast Anticancer Drug Screen. Data for the bub3 strain (AID 167). The conditions noted are these: S. cerevisiae bub3 mutant strain, stronger effect = higher value. Summed up: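 Growth of a checkpoint-deficient yeast mutant is measured after compound exposure. Values represent inhibition relative to vehicle.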
A short description of assay [6]: NCI Yeast Anticancer Drug Screen. Data for the mlh1 rad18 strain (AID 175). As to conditions: S. cerevisiae mlh1 rad18 strain growth inhibition, stronger effect = higher value. The method, boiled down:
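A repair-deficient yeast strain is exposed to test compound, and growth is scored relative to vehicle-treated controls.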

[7] abbreviates: at 5.0 µM (retest, dose inferred, filed as 0.5).
Setting [8] is: at 50.0 µM (retest, dose inferred, filed as 5.0).

The panel holds about 79,000 compounds, 15% with a hit somewhere; the sample as a whole holds those more often. A number with no mark means an inactive call. Activity calls are given as the source filed them. Rule as the data show it: active = growth inhibition above about 70%; inactive = the rest.

For the compound `Oc1c(Cl)cc(Cl)cc1C=NCCSc1ccc(Cl)cc1`, the growth inhibition in assay [1] (setting [7]) is 33%; in assay [1] (setting [8]), 99% (active); in assay [1] (at 50.0 µM), 92.2% (active); in assay [2] (setting [7]), 30%; in assay [2] (setting [8]), 99% (active); in assay [2] (at 50.0 µM) it was 93.8% (active). Besides, the growth inhibition in assay [3] (setting [7]) was 27%; in assay [3] (setting [8]), 99% (active); in assay [3] (at 50.0 µM) it was 94.8% (active); in assay [4] (setting [7]) it was 23%; in assay [4] (setting [8]), 99% (active); in assay [4] (at 50.0 µM), 93.2% (active). In addition, the growth inhibition in assay [5] (setting [7]) was 45%; in assay [5] (setting [8]), 99% (active); in assay [5] (at 50.0 µM), 93.9% (active); in assay [6] (setting [7]) it was 49%; in assay [6] (setting [8]) it was 99% (active); in assay [6] (at 50.0 µM) it was 92.7% (active).

Regarding `Nc1ccc(S(=O)(=O)N2CCCc3ccccc32)cc1`, the growth inhibition in assay [1] (setting [7]) is 5%; in assay [1] (setting [8]), 20%; in assay [1] (at 50.0 µM), 83.7% (active); in assay [2] (setting [7]) it was 7%; in assay [2] (setting [8]), 21%; in assay [2] (at 50.0 µM), 56.9%. Besides, the growth inhibition in assay [3] (setting [7]) is 4%; in assay [3] (setting [8]), 34%; in assay [3] (at 50.0 µM) it was 84% (active); in assay [5] (setting [7]), 3%; in assay [5] (setting [8]), 28%; in assay [5] (at 50.0 µM), 82% (active). Moreover, the growth inhibition in assay [6] (setting [7]) was 7%; in assay [6] (setting [8]), 40%; in assay [6] (at 50.0 µM) it was 74.4% (active).

Turning to `Cc1cc(NS(=O)(=O)c2ccc(NCc3c4ccccc4nc4cc(Cl)ccc34)cc2)no1`, the growth inhibition in assay [1] (setting [7]) was 26%; in assay [1] (setting [8]), 97% (active); in assay [1] (at 50.0 µM) it was 98.2% (active); in assay [2] (setting [7]), 22%; in assay [2] (setting [8]), 99% (active); in assay [2] (at 50.0 µM) it was 98.5% (active). The growth inhibition in assay [3] (setting [7]) was 27%; in assay [3] (setting [8]) it was 99% (active); in assay [3] (at 50.0 µM), 98.5% (active); in assay [4] (setting [7]), 6%; in assay [4] (setting [8]) it was 97% (active); in assay [4] (at 50.0 µM), 97.3% (active). Further, the growth inhibition in assay [5] (setting [7]) was 25%; in assay [5] (setting [8]) it was 99% (active); in assay [5] (at 50.0 µM), 96.2% (active); in assay [6] (setting [7]), 9%; in assay [6] (setting [8]), 97% (active); in assay [6] (at 50.0 µM), 98.2% (active).

With `CC(C)(C)NC(=S)N/N=C/c1ccccc1O`, the growth inhibition in assay [1] (setting [7]) was 48%; in assay [1] (setting [8]), 66%; in assay [1] (at 50.0 µM), 89% (active); in assay [2] (setting [7]) it was 25%; in assay [2] (setting [8]) it was 73% (active); in assay [2] (at 50.0 µM), 88.8% (active). For the same compound, the growth inhibition was 40% in assay [3] (setting [7]); 88% (active) in assay [3] (setting [8]); 92.5% (active) in assay [3] (at 50.0 µM); 24% in assay [4] (setting [7]); 59% in assay [4] (setting [8]); 87.2% (active) in assay [4] (at 50.0 µM). For the same compound, the growth inhibition in assay [5] (setting [7]) was 36%; in assay [5] (setting [8]) it was 78% (active); in assay [5] (at 50.0 µM), 88.2% (active); in assay [6] (setting [7]), 48%; in assay [6] (setting [8]) it was 96% (active); in assay [6] (at 50.0 µM), 91% (active).

`O=C(O)Cc1c[nH]c2ccccc12`: the growth inhibition was 46% in assay [1] (setting [7]); -3% in assay [1] (setting [8]); 51% in assay [1] (at 50.0 µM); 31% in assay [2] (setting [7]); 7% in assay [2] (setting [8]); 64% in assay [2] (at 50.0 µM). In addition, the growth inhibition was 42% in assay [3] (setting [7]); -2% in assay [3] (setting [8]); 94% (active) in assay [3] (at 50.0 µM); 85% (active) in assay [5] (setting [7]); -8% in assay [5] (setting [8]); 92.5% (active) in assay [5] (at 50.0 µM). Besides, the growth inhibition in assay [6] (setting [7]) is 84% (active); in assay [6] (setting [8]) it was -2%; in assay [6] (at 50.0 µM), 91.2% (active).

Take `NC(=O)c1oc([N+](=O)[O-])c(-c2ccccc2)c1-c1ccccc1`: the growth inhibition was 9% in assay [1] (setting [7]); 38% in assay [1] (setting [8]); 12.4% in assay [1] (at 50.0 µM); 5% in assay [2] (setting [7]); 50% in assay [2] (setting [8]); 16.6% in assay [2] (at 50.0 µM). The growth inhibition is 14% in assay [3] (setting [7]); 61% in assay [3] (setting [8]); 55.4% in assay [3] (at 50.0 µM); -6% in assay [4] (setting [7]); 10% in assay [4] (setting [8]); -22.6% in assay [4] (at 50.0 µM). The growth inhibition in assay [5] (setting [7]) was 16%; in assay [5] (setting [8]), 80% (active); in assay [5] (at 50.0 µM), 92.2% (active); in assay [6] (setting [7]), 11%; in assay [6] (setting [8]) it was 78% (active); in assay [6] (at 50.0 µM), 64.2%.

In the case of `C=Cc1cc(O)cc2c1-c1ccc(O)c(C)c1CC2`, the growth inhibition in assay [1] (setting [7]) was 10%; in assay [1] (setting [8]), 99% (active); in assay [1] (at 50.0 µM), 99.7% (active); in assay [2] (setting [7]), -22%; in assay [2] (setting [8]) it was 100% (active); in assay [2] (at 50.0 µM), 99.8% (active). The growth inhibition in assay [3] (setting [7]) was -1%; in assay [3] (setting [8]) it was 99% (active); in assay [3] (at 50.0 µM) it was 99.8% (active); in assay [4] (setting [7]), -3%; in assay [4] (setting [8]), 99% (active); in assay [4] (at 50.0 µM) it was 99.6% (active). Besides, the growth inhibition in assay [5] (setting [7]) was 10%; in assay [5] (setting [8]), 99% (active); in assay [5] (at 50.0 µM) it was 99.5% (active); in assay [6] (setting [7]), -5%; in assay [6] (setting [8]), 99% (active); in assay [6] (at 50.0 µM), 99.7% (active).

As for `O=C1/C(=C/c2cccc(O)c2)SC(=S)N1/C=C\c1nc2ccccc2[nH]c1=O`, the growth inhibition in assay [1] (setting [7]) is 8%; in assay [1] (setting [8]) it was 2%; in assay [1] (at 50.0 µM) it was 9.55%; in assay [2] (setting [7]), -8%; in assay [2] (setting [8]), -13%; in assay [2] (at 50.0 µM), 5.1%. Besides, the growth inhibition in assay [4] (setting [7]) was 17%; in assay [4] (setting [8]), -32%; in assay [4] (at 50.0 µM), 33.2%; in assay [5] (setting [7]), 11%; in assay [5] (setting [8]), -5%; in assay [5] (at 50.0 µM) it was -3.85%. Besides, the values for the growth inhibition in assay [6] (setting [7]), in assay [6] (setting [8]) and in assay [6] (at 50.0 µM) were -2%, -7% and -0.25%, respectively.

For the compound `O=C1c2c(F)c(F)c(F)c(F)c2SC2=NCCN12`, the growth inhibition was 2% in assay [1] (setting [7]); 99% (active) in assay [1] (setting [8]); 78.4% (active) in assay [1] (at 50.0 µM); -10% in assay [3] (setting [7]); 97% (active) in assay [3] (setting [8]); 76.5% (active) in assay [3] (at 50.0 µM). Also, the growth inhibition in assay [4] (setting [7]) is -23%; in assay [4] (setting [8]), 98% (active); in assay [4] (at 50.0 µM) it was 76.8% (active); in assay [5] (setting [7]), -31%; in assay [5] (setting [8]), 99% (active); in assay [5] (at 50.0 µM), 83.2% (active). Further, the results for the growth inhibition in assay [6] (setting [7]), in assay [6] (setting [8]) and in assay [6] (at 50.0 µM) were 11%, 98% (active) and 78.7% (active), respectively.

Source of the values: PubChem BioAssay (NCI).
